# Results filed as inconclusive are left out. A call without a number means that no potency is given here. Active and inactive are the calls of the source. Calls come from the whole dose curve; as a rule, active = well fitted curve in the direction sought with a large enough effect in the repeat runs; inconclusive = weak or mixed curves; inactive = no such curve, though single readings can be large; an effect the other way counts as inactive or inconclusive.
# System: not listed separately
# Assay: qHTS assay to identify small molecule antagonists of the androgen receptor (AR) signaling pathway - cell viability counter screen (AID 743033; note: nearly all actives have a fitted effect of over 45% in size)
# Conditions: AR-bla HEK293 viability, CellTiter-Glo luminescence, 16 h; series mostly up to 58.5 µM
# Potency is the fitted concentration of half-maximal effect.
row,SMILES,Potency
1,FC(F)(F)C(F)(F)C(F)(F)C(F)(F)C(F)(F)C(F)(F)F,inactive
2,O=C1/C(=C\c2cccs2)CCC/C1=C\c1cccs1,inactive
3,C/C=C1\NC(=O)[C@H]2CSSCC/C=C/[C@H](CC(=O)N[C@H](C(C)C)C(=O)N2)OC(=O)C(C(C)C)NC1=O (stereo partly drawn),4770 nM (active)
4,CCCCCCCCCCCCCCCCCCCCCCO,inactive
5,OCCO[C@@H]1[C@@H](O)[C@H](O)[C@@H](CO)O[C@@H]1O,inactive
6,CCC[C@@]1(CCc2ccccc2)CC(O)=C([C@H](CC)c2cccc(NS(=O)(=O)c3ccc(C(F)(F)F)cn3)c2)C(=O)O1,inactive
7,CCCCCCCCCCCCCCCCCC(=O)[O][Al],inactive
8,CCN(CC)c1ccc(C(=C2C=CC(=[N+](CC)CC)C=C2)c2ccccc2)cc1,2390 nM (active)
9,C[C@H]1C[C@H]2[C@@H]3CCC4=CC(=O)C=C[C@]4(C)[C@@]3(F)[C@@H](O)C[C@]2(C)[C@@]1(O)C(=O)CCl,inactive
10,c1ccc2c(c1)Sc1ccccc1N2CCN1CCCC1,inactive
11,CCCCC(F)(F)[C@@]1(O)CC[C@H]2[C@@H](CC(=O)[C@@H]2CCCCCCC(=O)O)O1,inactive
12,CO/N=C(\C(=O)N[C@@H]1C(=O)N2C(C(=O)O)=C(CSc3nnnn3C)CS[C@H]12)c1csc(N)n1,inactive
13,CS(=O)(=O)Nc1cc2occ(NC=O)c(=O)c2cc1Oc1ccccc1,inactive
14,Nc1ncnc(Nc2ccc(Cl)cc2)n1,inactive
15,Cc1c(N)nc(C(CC(N)=O)NCC(N)C(N)=O)nc1C(=O)NC(C(=O)NC(C)C(O)C(C)C(=O)NC(C(=O)NCCc1nc(-c2nc(C(=O)NCCCN[C@@H](C)c3ccccc3)cs2)cs1)C(C)O)C(O[C@@H]1O[C@@H](CO)[C@@H](O)[C@H](O)[C@@H]1O[C@H]1O[C@H](CO)[C@@H](O)[C@H](OC(N)=O)[C@@H]1O)c1cnc[nH]1 (stereo partly drawn),inactive
16,C[C@]12CC[C@@H]3c4ccc(OS(=O)(=O)O)cc4CC[C@H]3[C@@H]1CCC2=O,inactive
17,CN1[C@@H]2CC[C@H]1CC(OC(c1ccccc1)c1ccccc1)C2 (stereo partly drawn),inactive
18,CCCc1ccc(C(=O)O)cc1,inactive
19,Cc1cccc(C)c1Nc1ncccc1C(=O)O,inactive
20,O=C1O[C@H]2[C@H](O)[C@@H]1OC(O)[C@H]2O (stereo partly drawn),inactive

row,SMILES,Potency
1,CC(C)(C)NCC(O)c1ccc(O)c(CO)n1 (stereo not drawn),inactive
2,Nc1nc(=O)n([C@@H]2CS[C@H](CO)O2)cc1F,inactive
3,NCCCC[C@H](NC(=O)[C@@H]1CCCN1C(=O)[C@@H]1CSSC[C@H](N)C(=O)N[C@@H](Cc2ccccc2)C(=O)N[C@@H](Cc2ccccc2)C(=O)N[C@@H](CCC(N)=O)C(=O)N[C@@H](CC(N)=O)C(=O)N1)C(=O)NCC(N)=O,inactive
4,CCCCCCCCCCCCCCCC(=O)OC[C@@H](NC(=O)C(Cl)Cl)[C@H](O)c1ccc([N+](=O)[O-])cc1,inactive
5,N=C(N)c1ccc(OCCCOc2ccc(C(=N)N)cc2Br)c(Br)c1,inactive
6,N[C@H](CC(=O)O)C(=O)O,inactive
7,CS(=O)(=O)OCCCNCCCOS(C)(=O)=O,inactive
8,O=[n+]1ccn([O-])c2ccccc21,inactive
9,O=C(O)[C@H]1/C(=C/CO)O[C@@H]2CC(=O)N21,inactive
10,CCC(=O)OCC(=O)[C@@]1(OC(=O)CC)[C@@H](C)C[C@H]2[C@@H]3CCC4=CC(=O)C=C[C@]4(C)[C@@]3(Cl)[C@@H](O)C[C@@]21C,inactive
11,COc1ccc(CNCC(O)COc2ccc3[nH]c(=O)ccc3c2)cc1OC (stereo not drawn),inactive
12,O=C(O)C1CCCN1 (stereo not drawn),inactive
13,Cc1cc2nc3c(=O)[nH]c(=O)nc-3n(C[C@H](O)[C@H](O)[C@H](O)COP(=O)(O)OP(=O)(O)OC[C@H]3O[C@@H](n4cnc5c(N)ncnc54)[C@H](O)[C@@H]3O)c2cc1C,inactive
14,Cc1ccc(C2(O)CCN(CCCC(=O)c3ccc(F)cc3)CC2)cc1,inactive
15,CC(C(=O)O)c1ccc(C2CCCCC2)c2ccccc12 (stereo not drawn),inactive
16,CO[C@H]1C[C@@H]2CC[C@@H](C)[C@@](O)(O2)C(=O)C(=O)N2CCCC[C@H]2C(=O)O[C@H]([C@H](C)C[C@@H]2CC[C@@H](OCCO)[C@H](OC)C2)CC(=O)[C@H](C)/C=C(\C)[C@@H](O)[C@@H](OC)C(=O)[C@H](C)C[C@H](C)/C=C/C=C/C=C/1C,inactive
17,CCCCCCCN(CC)CCCC(O)c1ccc(NS(C)(=O)=O)cc1 (stereo not drawn),inactive
18,CC(C)(C)CC(=O)OCC(=O)[C@@]12OC(C)(C)O[C@@H]1C[C@H]1[C@@H]3CCC4=CC(=O)C=C[C@]4(C)[C@@]3(F)[C@@H](O)C[C@@]12C,inactive
19,CO/N=C(\C(=O)N[C@@H]1C(=O)N2C(C(=O)O)=CCS[C@H]12)c1csc(N)n1,inactive

# Biological target: Androgen receptor (Homo sapiens) (UniProt P10275)
# Sequence (P10275 whole entry, looked up): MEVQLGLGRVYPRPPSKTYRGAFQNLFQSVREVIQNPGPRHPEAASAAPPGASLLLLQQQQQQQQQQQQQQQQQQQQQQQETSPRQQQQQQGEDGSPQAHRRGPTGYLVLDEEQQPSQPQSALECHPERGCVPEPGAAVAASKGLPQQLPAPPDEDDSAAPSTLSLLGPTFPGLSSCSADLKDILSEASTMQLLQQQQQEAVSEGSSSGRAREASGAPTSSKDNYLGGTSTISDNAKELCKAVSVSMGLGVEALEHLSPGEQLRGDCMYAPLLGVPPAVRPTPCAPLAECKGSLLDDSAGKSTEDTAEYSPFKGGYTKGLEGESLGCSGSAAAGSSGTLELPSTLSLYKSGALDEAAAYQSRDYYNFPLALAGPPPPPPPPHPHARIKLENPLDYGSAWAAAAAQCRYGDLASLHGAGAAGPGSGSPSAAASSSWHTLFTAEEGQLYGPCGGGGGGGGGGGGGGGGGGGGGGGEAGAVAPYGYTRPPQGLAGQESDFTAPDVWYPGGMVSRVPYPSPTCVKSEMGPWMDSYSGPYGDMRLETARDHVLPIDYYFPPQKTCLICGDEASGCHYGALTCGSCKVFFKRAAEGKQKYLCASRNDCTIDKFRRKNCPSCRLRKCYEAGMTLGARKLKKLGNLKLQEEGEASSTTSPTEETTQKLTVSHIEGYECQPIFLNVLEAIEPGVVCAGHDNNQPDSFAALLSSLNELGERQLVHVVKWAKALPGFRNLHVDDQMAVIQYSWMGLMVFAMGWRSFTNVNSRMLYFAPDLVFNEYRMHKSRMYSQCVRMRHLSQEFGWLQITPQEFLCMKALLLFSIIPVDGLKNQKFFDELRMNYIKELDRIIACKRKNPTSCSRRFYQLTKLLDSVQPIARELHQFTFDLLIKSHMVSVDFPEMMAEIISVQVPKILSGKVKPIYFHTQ
# Assay: qHTS assay to identify small molecule agonists of the androgen receptor (AR) signaling pathway using the MDA cell line (AID 743040; note: nearly all actives have a fitted effect of over 20% in size)
# Conditions: MDA-kb2 AR-luc cells, MMTV luciferase, 16 h; series mostly up to 70.3 µM
# Procedure, shortened: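 Stable MMTV-luciferase reporter in MDA-kb2 cells; note the promoter carries GR as well as AR response elements. 16 h compound treatment, 37C, 0% CO2; ONE-Glo luminescence endpoint.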
row,SMILES,Potency
1,O=C1/C(=C\c2cccs2)CCC/C1=C\c1cccs1,inactive
2,C/C=C1\NC(=O)[C@H]2CSSCC/C=C/[C@H](CC(=O)N[C@H](C(C)C)C(=O)N2)OC(=O)C(C(C)C)NC1=O (stereo partly drawn),inactive
3,CCN(CC)c1ccc(C(=C2C=CC(=[N+](CC)CC)C=C2)c2ccccc2)cc1,inactive
4,CCCCC(F)(F)[C@@]1(O)CC[C@H]2[C@@H](CC(=O)[C@@H]2CCCCCCC(=O)O)O1,inactive
5,CS(=O)(=O)Nc1cc2occ(NC=O)c(=O)c2cc1Oc1ccccc1,inactive
6,Cc1cccc(C)c1Nc1ncccc1C(=O)O,inactive
7,CCC(=O)OCC(=O)[C@@]1(OC(=O)CC)[C@@H](C)C[C@H]2[C@@H]3CCC4=CC(=O)C=C[C@]4(C)[C@@]3(Cl)[C@@H](O)C[C@@]21C,9.4 nM (active)
8,Cc1cc2nc3c(=O)[nH]c(=O)nc-3n(C[C@H](O)[C@H](O)[C@H](O)COP(=O)(O)OP(=O)(O)OC[C@H]3O[C@@H](n4cnc5c(N)ncnc54)[C@H](O)[C@@H]3O)c2cc1C,inactive
9,CO[C@H]1C[C@@H]2CC[C@@H](C)[C@@](O)(O2)C(=O)C(=O)N2CCCC[C@H]2C(=O)O[C@H]([C@H](C)C[C@@H]2CC[C@@H](OCCO)[C@H](OC)C2)CC(=O)[C@H](C)/C=C(\C)[C@@H](O)[C@@H](OC)C(=O)[C@H](C)C[C@H](C)/C=C/C=C/C=C/1C,inactive
